Data as given in PubChem BioAssay.

Key:
[1] = tested on: Botulinum neurotoxin type F light chain protease (Clostridium botulinum); test: Botulinum neurotoxin type F light chain protease inhibition, multiplex microsphere flow cytometry, validation set (AID 588459); conditions: multiplex microsphere protease substrate cleavage assay, at 10 µM, stronger effect = higher value
[2] = biological target: Botulinum neurotoxin type A (Clostridium botulinum) (UniProt P0DPI0); test: BoNT/A light chain protease inhibitors, biochemical, multiplex microsphere flow cytometry, validation set (AID 588460); conditions: at 10 µM, stronger effect = higher value
[3] = biological target: Lethal factor (Bacillus anthracis) (UniProt P15917); test: Lethal factor protease inhibitors, Bacillus anthracis, multiplex microsphere cleavage assay, validation set (AID 588461); conditions: flow cytometry, at 10 µM, stronger effect = higher value

Measured: inhibition

Chain of Lethal factor (Bacillus anthracis) (P15917 whole entry, looked up): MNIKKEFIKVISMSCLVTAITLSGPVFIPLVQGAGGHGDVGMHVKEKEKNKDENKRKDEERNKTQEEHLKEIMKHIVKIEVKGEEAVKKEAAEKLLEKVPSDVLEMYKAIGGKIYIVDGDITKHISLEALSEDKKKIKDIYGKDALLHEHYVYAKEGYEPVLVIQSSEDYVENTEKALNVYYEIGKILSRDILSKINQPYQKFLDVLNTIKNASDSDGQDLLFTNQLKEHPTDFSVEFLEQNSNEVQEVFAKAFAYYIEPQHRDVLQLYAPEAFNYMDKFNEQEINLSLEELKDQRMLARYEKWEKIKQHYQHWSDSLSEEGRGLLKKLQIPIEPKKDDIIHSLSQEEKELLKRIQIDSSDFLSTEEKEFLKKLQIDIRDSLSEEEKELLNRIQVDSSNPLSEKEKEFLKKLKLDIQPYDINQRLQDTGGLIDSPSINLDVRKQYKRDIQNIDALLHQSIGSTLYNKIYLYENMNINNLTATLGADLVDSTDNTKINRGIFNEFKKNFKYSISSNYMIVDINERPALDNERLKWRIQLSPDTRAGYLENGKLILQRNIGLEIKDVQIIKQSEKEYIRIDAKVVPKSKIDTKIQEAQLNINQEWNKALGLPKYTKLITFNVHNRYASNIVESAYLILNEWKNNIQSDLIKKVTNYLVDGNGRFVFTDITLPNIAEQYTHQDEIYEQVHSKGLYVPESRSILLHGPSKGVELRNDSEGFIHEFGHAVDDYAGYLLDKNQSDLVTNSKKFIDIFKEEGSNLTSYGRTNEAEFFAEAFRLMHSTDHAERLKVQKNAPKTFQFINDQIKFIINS
Chain of Botulinum neurotoxin type A (Clostridium botulinum) (P0DPI0 whole entry, looked up): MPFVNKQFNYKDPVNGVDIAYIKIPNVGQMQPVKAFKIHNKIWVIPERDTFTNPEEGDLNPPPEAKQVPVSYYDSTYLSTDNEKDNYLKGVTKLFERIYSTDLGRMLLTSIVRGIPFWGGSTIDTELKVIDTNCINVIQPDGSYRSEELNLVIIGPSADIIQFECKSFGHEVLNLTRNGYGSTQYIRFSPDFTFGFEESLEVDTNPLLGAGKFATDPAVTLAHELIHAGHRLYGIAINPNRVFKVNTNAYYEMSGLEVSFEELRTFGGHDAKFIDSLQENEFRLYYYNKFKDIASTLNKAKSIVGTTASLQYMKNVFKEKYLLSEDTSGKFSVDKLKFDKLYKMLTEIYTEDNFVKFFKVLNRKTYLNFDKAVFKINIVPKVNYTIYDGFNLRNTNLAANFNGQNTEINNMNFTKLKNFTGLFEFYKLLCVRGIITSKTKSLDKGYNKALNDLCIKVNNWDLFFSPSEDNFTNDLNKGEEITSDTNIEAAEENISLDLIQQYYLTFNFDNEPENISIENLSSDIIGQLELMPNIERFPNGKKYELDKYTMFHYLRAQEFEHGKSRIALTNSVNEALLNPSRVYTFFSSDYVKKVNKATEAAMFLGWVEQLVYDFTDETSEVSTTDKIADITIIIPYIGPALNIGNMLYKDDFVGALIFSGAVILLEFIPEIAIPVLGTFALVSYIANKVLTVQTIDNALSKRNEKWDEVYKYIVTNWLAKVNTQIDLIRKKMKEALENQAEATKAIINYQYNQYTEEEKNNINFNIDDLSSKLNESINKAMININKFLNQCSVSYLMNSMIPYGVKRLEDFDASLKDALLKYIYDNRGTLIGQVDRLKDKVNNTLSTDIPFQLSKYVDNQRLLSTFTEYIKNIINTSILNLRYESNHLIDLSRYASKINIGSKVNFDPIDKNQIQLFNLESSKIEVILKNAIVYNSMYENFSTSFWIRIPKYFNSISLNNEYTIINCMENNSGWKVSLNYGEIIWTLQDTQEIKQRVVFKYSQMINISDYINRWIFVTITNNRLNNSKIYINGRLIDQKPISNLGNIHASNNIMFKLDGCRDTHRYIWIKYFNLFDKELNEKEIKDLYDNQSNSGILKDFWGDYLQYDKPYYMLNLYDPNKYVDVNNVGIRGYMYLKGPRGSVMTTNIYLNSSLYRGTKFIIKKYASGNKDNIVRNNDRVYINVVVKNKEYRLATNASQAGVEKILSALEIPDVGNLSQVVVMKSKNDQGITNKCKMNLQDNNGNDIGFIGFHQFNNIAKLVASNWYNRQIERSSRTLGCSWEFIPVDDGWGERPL

CC/C(=C1/C(=O)CC(C)(C)C(C(=O)OC)C1=O)N1CCCC1 (stereo not given)
inactive: [1] -4.4% | [2] -1.4% | [3] -9.3%

COc1ccccc1OCC(=O)O
inactive: [1] 1% | [2] -0.9% | [3] -1.4%

CCCCC[C@H](O)/C=C/[C@@H]1[C@@H](CCCCCCC(=O)O)[C@@H](O)C[C@H]1O
inactive: [1] -2.9% | [2] -1.3% | [3] 0.1%

O=C1CCCN1C(=O)CCC(=O)N1CCCC1=O
inactive: [1] -1.4% | [2] 0.3% | [3] -2.8%

COc1cccc(CC2CC(=O)N(c3ccc4c(C)cc(=O)oc4c3)C2=O)c1 (stereo not given)
inactive: [1] 3.1% | [2] -0.1% | [3] 4.1%

CC(=O)[C@H]1[C@H](C#N)C[C@H]2[C@@H]3CC=C4C[C@@H](O)CC[C@]4(C)[C@H]3CC[C@@]21C
inactive: [1] 4.5% | [2] 1.4% | [3] 4.8%

Cc1ccc([N+](=O)[O-])cc1NC1OC(CO)C(O)C1O (stereo not given)
inactive: [1] 1.5% | [2] -1.1% | [3] -1.7%

CCC(=O)Oc1ccc(C(=O)Nc2ccc([N+](=O)[O-])cc2)cc1
inactive: [1] 2.3% | [2] -0.2% | [3] -3.6%

Cc1ccccc1-c1nn(-c2ccc(F)cc2F)cc1CNCCN(C)C
inactive: [1] -1.9% | [2] -0.5% | [3] -2.9%

CC(=O)c1cccc(NC(=O)N[C@@H](CC(C)C)C(=O)O)c1
inactive: [1] -0.3% | [2] -1.7% | [3] -2.8%
